Most compounds without a hit are left out; they make up all but 6.5% or so of the library.
Lassa entry inh: inhibitors of Lassa virus binding or cell entry; Lassa virus pseudotype entry inhibition, cell reporter; Potency, µM (doses to about 37.9 µM), actives largely listed as inhibitors; actives 1.2% (n = 300,000); AID 540256; calls by dose curve; tested in HEK293 cells; also: nearly all actives have a fitted effect of over 50% in size
HCMV antiviral: inhibitors of human cytomegalovirus. activity change, negative = inhibition, % at 57.5 µM. actives 4.5% (n = 410,000). AID 1259415. HFF cells, HCMV-luciferase reporter, 72 h; stronger effect = lower value; in the data active = activity change below about -60%; inconclusive = no clear call, values can overlap the other calls; inactive = above about -39%
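HFF cells seeded 16 h at 37C, treated with compounds, infected with luciferase-reporter HCMV at MOI 1 PFU/cell; luciferase read at 72 h post infection, normalized to buffer-only and Salinomycin controls.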
FMDV antiviral: blocks foot and mouth disease virus | FMDV antiviral cell-based qHTS | Potency, µM (highest dose often 57.9 µM), usual class: inhibitors | actives 1.2% (n = 410,000) | AID 1159524; calls by dose curve; tested in HEK293T cells; also: read-out not given here; nearly all actives have a fitted effect of over 45% in size
MARV entry inh: inhibitors of Marburg virus binding or cell entry; Marburg virus pseudotyped entry inhibition, cell reporter; Potency, µM (titrated, usually from 37.8 µM), usual class: inhibitors; actives 1.8% (n = 300,000); AID 540276; calls by dose curve; tested in HEK293 cells
VACV Venus inh: vaccinia inhibition (Venus reporter) | Vaccinia virus Venus reporter expression, fluorescence | Potency, µM (series often up to 36.5 µM), most hits filed as inhibitors | actives 0.46% (n = 330,000); calls by dose curve; tested in A549 cells; also: nearly all actives have a fitted effect of over 30% in size
Vaccinia mCherry: vaccinia inhibition (mCherry reporter). Vaccinia virus mCherry reporter infection, fluorescence. actives 0.63% (n = 310,000). AID 720579. Potency, µM (highest dose often 36.5 µM), most hits filed as inhibitors; calls by dose curve; tested in A549 cells; also: nearly all actives have a fitted effect of over 35% in size
A number is an active result; – = inactive; ? = inconclusive; · = no result shown; ! = a repeat was not active; [ ] = remark or other dose.

SMILES | Lassa entry inh | HCMV antiviral | FMDV antiviral | MARV entry inh | VACV Venus inh | Vaccinia mCherry
O=C(Cn1c(=O)c2cc(Cl)ccc2n2nncc12)Nc1ccccc1 | – | – | – | – | – | –
COc1ccc(CCNC(=O)CSc2ccc(-c3ccco3)nn2)cc1OC | ? | -63 | – | ? | – | –
COc1ccc(S(=O)(=O)N2CCN(C(=O)c3cc4c(s3)CCC4)CC2)cc1 | ? | -78 | ? | – | – | –
CC(C)CC(=O)NC(=S)Nc1ccc(N2CCCC2)c(Cl)c1 | – | -62 | – | ? | – | –
O=C(Cn1ncc2c3ccccc3n(Cc3ccccc3)c2c1=O)NCCCN1CCCCC1 | – | – | – | ? | – | –
CCn1c(CCNC(=O)c2cccs2)nnc1SCC(=O)Nc1cccc(Cl)c1 | – | – | – | – | · | ·
COc1ccc2c3c([nH]c2c1)[C@H](CO)N(C(=O)c1cccc(F)c1)CC31CCN(S(=O)(=O)c2cccs2)CC1 | · | – | · | · | · | ·
CCCCN(CC)S(=O)(=O)c1ccc(C(=O)Nc2nnc(-c3cccs3)o2)cc1 | ? | · | – | 8.9µM | ? | –
COc1cc(NC(=O)c2ccco2)ccc1NC(=O)c1ccccc1Cl | 13µM | ? | – | ? | – | ·
COC(=O)C(C(=O)OC)C(C(=O)OC)C(C(=O)OC)C(=O)OC | – | -88 | – | ? | – | –
COc1cc(NCCCCCCN)c2ncccc2c1OC | ? | ? | ? | ? | – | –
Cc1c(C(=O)NC2CCN(Cc3ccccc3)C2)oc2c(Cl)cccc12 (centres undefined) | 10µM | – | – | ? | – | ?
CC(C)c1nc(SCC(=O)N2CCN(c3ccccc3)CC2)c2c(=O)n(C)c(=O)n(C)c2n1 | · | – | 20µM | · | – | –
N=c1ccn(Cc2ccc(Cl)c(Cl)c2)cc1 | – | -97 | ? | ? | ? | ·
CCOc1cc2c(cc1O)C(=NO)CC1C2CCC2(C)C(O)CCC12 (centres undefined) | ? | -76 | – | ? | ? | ?
O=C(NC1CCCCC1)C1CCC(=O)N(Cc2cccc(C(F)(F)F)c2)C1 (centres undefined) | – | -61 | – | – | – | –
Cc1nn(Cc2ccc(Cl)cc2Cl)c(C)c1NC(=O)c1ccc(COc2cc(Cl)ccc2Cl)o1 | – | – | ? | ? | ? | ?
COc1ccc(S[C@]2(c3nc(C)no3)CC(=O)N(C(=O)CCc3ccccc3)[C@@H]2c2ccc(OC)cc2)cc1 | · | – | · | · | · | ·
COc1cc2nc(N(C)C)c(CNCc3cccc4ccccc34)cc2c(OC)c1OC | · | · | – | · | – | –
O=C(c1cc(-c2ccncc2)nc2ccc(Br)cc12)N1CCN(c2ccccn2)CC1 | ? | – | ? | 5.62µM | – | ·
COc1ccc2nc(C)cc(SCC(=O)N/N=C/c3ccco3)c2c1 | · | – | – | 8.9µM | – | –
COC(=O)c1ccc(NC(=O)c2c(NCc3ccc(OC)c(OC)c3)sc3c2CCCC3)cc1 | – | -67 | – | · | – | –
CN1CC(O)C2=CC(=O)C(=O)C=C21 (centres undefined) | · | · | – | · | – | –
COc1ccc(CN(C)C[C@@H]2OCCCC[C@H](C)Oc3ccc(NC(=O)Nc4ccc(F)cc4)cc3C(=O)N([C@H](C)CO)C[C@H]2C)cc1 | · | -102 | ? | · | – | –
CCCCN(C(=O)CSc1n[nH]c(-c2ccc(C)cc2)n1)c1c(N)n(CCCC)c(=O)[nH]c1=O | – | ? | – | – | – | –
SMILES | Lassa entry inh | HCMV antiviral | FMDV antiviral | MARV entry inh | VACV Venus inh | Vaccinia mCherry
COc1cc2c(cc1/C=C/[N+](=O)[O-])OCO2 | ? | -108 | 14µM | ? | ? | ?
CN(N=O)C(=O)N[C@@H]1[C@@H](O)[C@H](O)[C@@H](CO)O[C@@H]1O | · | – | · | · | · | ·
Fc1ccccc1SCc1nnc(-c2ccccc2Br)o1 | ? | – | – | 5µM | – | –
Cc1nc(-c2cccc(F)c2)sc1CCNC(=O)c1c(F)cccc1Cl | – | – | – | · | – | –
CCn1c(/C=C/Nc2ccccc2)[n+](CC)c2ccc(Cl)cc21 | – | – | ? | ? | – | –
Cc1ccccc1Oc1ncnc(N)c1[N+](=O)[O-] | – | – | – | – | – | –
COc1ccc(/C=N/NC(=O)c2cccc([N+](=O)[O-])c2)cc1O | – | – | – | ? | – | –
Oc1ccc(CN2CCCc3ccccc32)c2cccnc12 | 4.5µM | · | – | ? | ? | ?
COc1cc(/C=c2\[nH]c(=O)/c(=C/c3cc(OC)c(OC)c(OC)c3)[nH]c2=O)cc(OC)c1OC | · | · | · | · | – | –
OC1(c2cccnc2)CCN(Cc2ccc3c(c2)CN(Cc2cccc4nccnc24)CCO3)CC1 | · | · | – | · | – | –
CCN(CC)S(=O)(=O)c1ccc2c(c1)N(CC(=O)NCCCN1CCN(c3cc(Cl)ccc3C)CC1)C(=O)CO2 | ? | -74 | ? | 13µM | – | –
Cc1c(N=C2N=C(NC(=O)c3ccc(F)cc3)c3ccccc32)c(=O)n(-c2ccccc2)n1C | – | – | 28µM | ? | – | –
COC(=O)CCC(=O)N1CCOCCOCCN(C(=O)CCC(=O)OC)CCOCCOCC1 | – | – | – | – | – | ·
COc1ccc(OC)c(/C=C/c2ccnc3ccccc23)c1 | ? | -98.3 | – | – | – | –
CCn1ccnc1CN(C)Cc1cn[nH]c1-c1ccc(OC)c(F)c1 | – | -72.1 | – | – | – | –
S=c1[nH]nc(COc2ccccc2)n1/N=C/C=C/c1ccco1 | 0.79µM | – | – | – | –[7.34 µM] | –[7.34 µM]
C[C@H](O)[C@@H]1C(=O)N2CCc3c([nH]c4cccc(-c5ccccc5)c34)[C@@H]2C[C@@H]1N(C)C(=O)NC1CCCCC1 | · | – | · | · | · | ·
O=C(c1ccc(S(=O)(=O)Nc2ccc(F)cc2)cc1)N1CCN(c2ccccn2)CC1 | ? | -80.4 | – | ? | – | –
O=C1N[C@@H](Cc2ccccc2)COC(=O)[C@H](Cc2ccc(F)cc2)CC/C=C/C[C@@H]1CC(=O)N(CCO)Cc1ccccc1 | · | – | ? | · | ? | ?
O=C(CCCl)N1CCN(c2nc(-c3ccccc3)cs2)CC1 | · | ? | – | · | · | ·
COC(=O)c1cc(=O)n(Cc2ccc(OC)c(OC)c2)c(=Nc2ccc(F)cc2)s1 | · | – | 12.6µM | – | – | –
CN1CCN(c2ccc(NC(=O)COc3cccc4ccccc34)cc2)CC1 | – | – | – | ? | – | ?
COc1ccc(-c2n[nH]c(C)c2-c2ccc(Cl)cc2)c(O)c1OC | ? | ? | 32µM | – | · | ·
CCOc1ccc(OCC)c(NS(=O)(=O)c2cc(-c3onc(C)c3C)ccc2OC)c1 | – | – | – | · | – | –
COC1=C(Br)C(=O)c2nc(C)ccc2C1=O | · | – | 40µM | · | – | –
Cc1nc(N/N=C\c2ccc3c(c2)OCO3)sc1C | – | – | – | – | ? | 15.8µM
CC(=O)c1c(C)[nH]c(C(=O)COc2ccc3ccc(=O)oc3c2)c1C | – | – | 28µM | ? | – | –

Screens (PubChem BioAssay)
